Source: PubChem (The Scripps Research Institute Molecular Screening Center)
TEAD-YAP inh = TEAD-YAP interaction inhibition; HEK-TIYL cells, TEAD-Gal4/YAP UAS-luciferase luminescence; inhibition, % at 9.12 µM; actives 1.4% (n = 640,000); AID 1259422; in the data active = inhibition above about 32%;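 note: 0% = median of test compound wells and 100% = reference inhibitor wells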
FBW7 activator = human FBW7 E3 ligase activation, primary screen. actives 0.13% (n = 650,000). normalized activity (activation), % at 26.1 µM. AID 1259310. AlphaScreen FBW7–phospho-cyclin E peptide binding, activator screen; in the data active = normalized activity above about 1.9%;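 note: purified mutant Fbw7 with reduced substrate affinity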
GPR151 activ = activates the human receptor GPR151 | activation, % at 11.2 µM | PathHunter beta-arrestin GPR151 cells, luminescence | AID 1508602 | actives 1% (n = 650,000) | Q8TDV0; in the data active = activation above about 4.9%;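 note: 0% = median of compound wells and 100% = cells with positive control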
Target sequence (Q8TDV0 whole entry, looked up): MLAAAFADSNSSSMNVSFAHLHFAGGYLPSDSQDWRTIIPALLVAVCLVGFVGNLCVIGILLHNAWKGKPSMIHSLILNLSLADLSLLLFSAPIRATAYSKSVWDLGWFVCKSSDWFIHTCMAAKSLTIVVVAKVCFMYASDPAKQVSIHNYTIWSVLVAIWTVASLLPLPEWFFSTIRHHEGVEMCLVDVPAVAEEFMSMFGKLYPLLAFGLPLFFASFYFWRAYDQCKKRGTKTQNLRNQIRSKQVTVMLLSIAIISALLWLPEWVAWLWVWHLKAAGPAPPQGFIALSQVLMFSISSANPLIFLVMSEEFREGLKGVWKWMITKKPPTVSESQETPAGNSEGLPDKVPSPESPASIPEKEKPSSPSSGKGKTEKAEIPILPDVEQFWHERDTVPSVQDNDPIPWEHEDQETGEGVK
MITF inh = inhibitors of human MITF; actives 0.91% (n = 650,000); O75030; inhibition, % at 2.6 µM; AlphaScreen MITF homodimerization, bead proximity signal; in the data active = inhibition above about 50%;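 note: 0% = vehicle wells with protein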
MITF inh conf = human MITF inhibition, confirmation; inhibition, % at 2.6 µM; AlphaScreen MITF homodimerization, biotin/His-MITF beads; AID 1259372; shares compounds with MITF inh; actives 16% (n = 4,700);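 active = inhibition above a cutoff derived from the DMSO control wells, cut at about 28% in these data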;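 note: 0% = MITF dimer wells with DMSO only; inhibitors lower the bead chemiluminescence by keeping MITF from dimerizing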
AlphaScreen intf2 = AlphaScreen optical interference, counter-screen; shares compounds with MITF inh; LysRS AlphaScreen counterscreen, signal interference, triplicate; inhibition, % at 2.6 µM; actives 7.6% (n = 4,700); AID 1259376;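 active = inhibition above a cutoff derived from the DMSO control wells, cut at about 30% in these data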
* = called active by the depositor; . = not tested or not shown. Only some compounds are listed: those with a hit (about 3.5% of all), similar ones and a draw of the others.

SMILES	TEAD-YAP inh	FBW7 activator	GPR151 activ	MITF inh	MITF inh conf	AlphaScreen intf2
CCOc1cccc(CN2CCN(C3CCCC3)C(CCO)C2)c1 (stereo unspecified)	0	0	3	1	.	.
COc1cc(OC)cc(C(=O)N(C)CCc2ccccn2)c1	-2	0	0	71*	7	4
Cc1cccn2cc(CN3CCCc4ccccc43)nc12	5	0	2	55*	7	18
O=C1CNS(=O)(=O)c2ccccc2N1	-6	1	0	59*	16	13
OCCN1CCN(c2cc(-c3ccccc3F)nc(-c3ccccc3)n2)CC1	7	0	1	53*	16	13
CCN(CC)CCOC(=O)c1ccc(O)c(O)c1	-6	0	-1	-2	.	.
CCOC(=O)c1sc(NC(=O)CN2C(C)CCCC2C)c(C(=O)OCC)c1C (stereo unspecified)	-3	0	2	58*	-5	3
c1ccc(-c2ccc(OCCCn3cncn3)cc2)cc1	-27	0	0	61*	7	12
CC(C)c1nnc(NC(=O)c2ccc(NC(=O)C(F)(F)F)cc2)s1	-33	0	-1	6	.	.
CN1CCN(Cc2cn(-c3ccccc3)nc2-c2ccc3c(c2)OCCO3)CC1	-4	0	0	77*	9	12
Clc1ccc(OCCCCN2CCNCC2)c(Br)c1	-5	0	-1	79*	4	16
CCC(C)NC(=O)c1cccc(N2CCCC2=O)c1 (stereo unspecified)	-7	0	0	5	.	.
CCS(=O)(=O)N1CCN(Cc2cc(Br)ccc2OC)CC1	23	0	0	52*	10	14
Fc1ccc(NCc2nnc(SCCN3CCOCC3)n2-c2ccccc2)cc1	3	0	-1	67*	11	10
COc1cc(CN2CCN(Cc3cccnc3)CC2)cc2c1OCO2	3	0	0	68*	12	23
CC(Nc1ccc(Br)cc1)C(=O)NNC1=NCCCCC1 (stereo unspecified)	3	0	-1	4	.	.
COc1cc(N)cc2sc(NC(C)=O)nc12	-23	0	1	4	.	.
C=CCNCCOCCOc1ccc(Cl)cc1C(C)(C)C	-2	0	0	69*	2	6
Cc1nc2ccccn2c1-c1csc(Nc2cccc(Cl)c2C)n1	21	0	0	1	.	.
C=CCc1cc(OC)ccc1OCCCN1CCN(C)CC1	4	0	0	82*	0	-3
COc1cc(OC)cc(C(=O)NCC2CCC3(CCN(Cc4ccccc4F)CC3)O2)c1 (stereo unspecified)	1	0	1	-20	.	.
CCC(C)c1ccccc1OCCCCN1CCOCC1 (stereo unspecified)	-2	0	0	51*	-8	-6
Fc1cccc(F)c1CN1CCN(Cc2ccc3c(c2)OCO3)CC1	3	0	0	59*	-9	-6
Cc1ccnc(NC(=O)CSC2=NC(=O)C(c3ccccc3)C(=O)N2)c1 (stereo unspecified)	3	0	1	93*	2	9
Cc1ncn(-c2ccc(Nc3nccc(Nc4cccnc4)n3)cc2)n1	6	0	0	8	.	.
SMILES	TEAD-YAP inh	FBW7 activator	GPR151 activ	MITF inh	MITF inh conf	AlphaScreen intf2
Cc1cn2c3c(=O)n(CC(N)=O)c(=O)n(C)c3nc2n1C1CCCCC1	-8	0	0	-10	.	.
O=C(CN1CCN(c2ccccc2F)CC1)N1CCCc2ccccc21	7	0	2	53*	9	22
CC1(C)C2CC=C(COCC(O)CN3CCN(Cc4ccc5c(c4)OCO5)CC3)C1C2 (stereo unspecified)	4	0	3	70*	2	2
COc1ccccc1CN1CCC(N2CCN(C)CC2)CC1	10	0	0	46	.	.
CCCNc1cc(C)nc(-c2ccc(C(=O)N3CCN(C)CC3)cc2)n1	-43	0	-2	-6	.	.
Cc1cncc2cccc(NC3CCN(C(=O)[C@H](C)O)CC3)c12	5	-1	0	11	.	.
COc1cccc(OC)c1C(=O)N1CCN(Cc2ccccc2C(F)(F)F)CC1	-3	0	0	52*	-17	8
COc1ccc(Br)cc1CN(CCc1ccc2c(c1)OCO2)Cc1cccnc1	8	0	-1	52*	-5	-2
COC(=O)C1=C(C)N=c2s/c(=C\c3ccc(OC)cc3)c(=O)n2C1c1ccc(OC)cc1 (stereo unspecified)	-6	0	1	-5	.	.
N#CC1(C#N)C(c2cccnc2)C(C(=O)c2ccccc2)N2c3ncccc3C=CC21 (stereo unspecified)	-16	0	0	71*	13	4
O=C(C1CCCN(Cc2ccccc2F)C1)N1CCCCC1 (stereo unspecified)	9	0	-1	69*	11	17
O=C(Nc1ccc(Cc2ccncc2)cc1)c1ccc([N+](=O)[O-])cc1	7	0	0	-7	.	.
COCCn1c(SCC(=O)OC2CCCCC2)nnc1-c1ccccc1	-8	0	0	-7	.	.
CCC[C@@H]1NC(=O)[C@@H]2C[C@H](NC(=O)NCc3cccc(F)c3)CN2C1=O	4	0	2	20	.	.
c1ccc(CN2CCC(NCc3ccncc3)CC2)cc1	-1	0	-1	63*	8	13
O=C(NCCOc1ccccc1)c1cccc(-c2ccccc2)n1	-1	0	-1	15	.	.
Cc1ccc(S(=O)(=O)N2CCC(C(=O)NC34CC5CC(CC(C5)C3)C4)CC2)cc1	-5	0	1	7	.	.
O=C(CCN1C(=O)c2ccccc2C1=O)CN1CCC(Cn2cnc3ccccc32)CC1	4	0	-1	59*	5	18
CCOC(=O)CC(=O)CSc1nn2c(=O)c(C)nnc2s1	0	0	1	53*	18	37*
OCCNc1nc(Nc2ccncn2)nc2c1ncn2C1CCCCC1	-27	0	-1	15	.	.
CC1CCCC(N2CCN(Cc3cccc(Cl)c3)CC2)C1 (stereo unspecified)	-5	0	1	67*	1	-6
Cc1ccc(C(=O)/C=C/C=C/C=C/N(C)C)o1	-4	0	-1	16	.	.
CN(C)C(=O)C(=O)c1c[nH]c2ccc(Nc3cc(Nc4ccccn4)c(C(F)(F)F)cn3)cc12	-5	0	2	12	.	.
CCOc1cc(CN2CCN(Cc3ccc(Cl)cc3)CC2)ccc1OC	-4	0	-1	61*	6	9
Cc1ccc(C(=O)Oc2coc(CSc3nc(C)cc(C)n3)cc2=O)cc1	-1	0	-2	55*	12	15
Cc1ccc(CN2CCN(C3CCCCC3)CC2)cc1	-12	0	-1	65*	3	18
CCOc1ccc(C2C(C(=O)c3ccccc3)=C(C(=O)OC)Nc3nnnn32)cc1 (stereo unspecified)	-14	1	0	36	.	.
CCCCNC(=O)c1ccc(CN(c2ccccc2)S(C)(=O)=O)cc1	0	0	-1	92*	0	-4
CN(C(=S)NC(=O)C1(C)CC1(Cl)Cl)c1ccccc1 (stereo unspecified)	-3	0	-1	51*	-1	18
